# In PubChem BioAssay (EPA / NIEHS):
# Inconclusive results are not listed. The source made the active and inactive calls. How the source made its calls: active means hit-call score of the fitted dose curve at least 0.9, where 1 is the maximum; inconclusive means response in the unintended direction; inactive means score below 0.9.
# Legend:
# [1] = target: rat Thyrotropin Releasing Hormone Receptor (TRH), Trhr (gene 25570) (UniProt Q01717); assay: NVS_GPCR_rTRH: NovaScreen (NVS) G Protein-Coupled Receptor Assay for rat Thyrotropin Releasing Hormone Receptor (TRH) (AID 2283329);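 further: hit means lower bound tracer signal versus DMSO baseline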
# Sequence of rat Thyrotropin Releasing Hormone Receptor (TRH), Trhr (gene 25570) (Q01717 whole entry, looked up): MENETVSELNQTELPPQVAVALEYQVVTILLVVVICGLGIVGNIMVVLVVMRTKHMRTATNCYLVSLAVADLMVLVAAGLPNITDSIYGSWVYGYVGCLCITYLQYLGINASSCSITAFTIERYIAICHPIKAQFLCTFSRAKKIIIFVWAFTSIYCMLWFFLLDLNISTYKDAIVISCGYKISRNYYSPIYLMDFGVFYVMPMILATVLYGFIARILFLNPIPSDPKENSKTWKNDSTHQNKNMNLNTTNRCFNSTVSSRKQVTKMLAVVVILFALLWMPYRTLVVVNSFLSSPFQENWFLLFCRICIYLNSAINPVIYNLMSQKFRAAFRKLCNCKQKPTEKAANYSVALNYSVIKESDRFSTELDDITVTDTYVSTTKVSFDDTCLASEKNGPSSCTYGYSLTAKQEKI
# In short: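 Competitive radioligand binding on rat forebrain membrane preparations, with filtration and scintillation readout after 4 h. Primary testing in duplicate at 25 uM; actives confirmed in concentration-response. DMSO defined baseline.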
# [2] = target: human Androgen Receptor (AR), AR (gene 367) (UniProt P10275); assay: NVS_NR_hAR: NovaScreen (NVS) Nuclear Receptor Binding Assay for human Androgen Receptor (AR) (AID 2283332)
# Sequence of human Androgen Receptor (AR), AR (gene 367) (P10275 whole entry, looked up): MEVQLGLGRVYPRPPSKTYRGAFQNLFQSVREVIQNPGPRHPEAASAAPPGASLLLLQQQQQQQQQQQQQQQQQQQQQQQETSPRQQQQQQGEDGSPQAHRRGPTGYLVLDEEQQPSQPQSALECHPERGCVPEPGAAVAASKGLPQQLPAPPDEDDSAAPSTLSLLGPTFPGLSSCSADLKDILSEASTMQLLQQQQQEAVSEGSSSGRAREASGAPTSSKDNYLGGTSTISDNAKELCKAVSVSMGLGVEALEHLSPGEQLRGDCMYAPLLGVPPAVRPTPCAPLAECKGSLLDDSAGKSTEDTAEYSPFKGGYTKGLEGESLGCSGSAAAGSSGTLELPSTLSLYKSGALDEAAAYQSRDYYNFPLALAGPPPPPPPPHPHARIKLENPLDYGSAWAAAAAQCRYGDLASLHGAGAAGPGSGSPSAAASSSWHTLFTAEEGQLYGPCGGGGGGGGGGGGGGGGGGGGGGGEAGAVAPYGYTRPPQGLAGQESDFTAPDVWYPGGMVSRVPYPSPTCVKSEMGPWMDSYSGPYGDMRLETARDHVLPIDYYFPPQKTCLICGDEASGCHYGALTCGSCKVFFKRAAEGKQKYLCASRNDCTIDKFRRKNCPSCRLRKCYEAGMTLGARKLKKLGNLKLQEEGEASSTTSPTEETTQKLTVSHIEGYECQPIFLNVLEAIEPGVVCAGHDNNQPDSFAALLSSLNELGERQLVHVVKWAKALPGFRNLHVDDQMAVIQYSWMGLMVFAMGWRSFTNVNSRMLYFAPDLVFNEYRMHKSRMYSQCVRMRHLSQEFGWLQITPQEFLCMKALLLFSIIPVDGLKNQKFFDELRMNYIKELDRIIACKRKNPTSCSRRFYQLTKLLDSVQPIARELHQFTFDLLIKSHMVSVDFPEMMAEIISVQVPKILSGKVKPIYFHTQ
# In short: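 LnCAP cell-free extract; radioligand displacement read by scintillation counting after 20 h. Primary screen single concentration 25 uM in duplicate, actives then run as concentration series; loss-of-signal fitted relative to DMSO baseline.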
# [3] = system: rat Adrenergic, Alpha 1B Receptor (Adra1B), gene 24173; assay: NVS_GPCR_rAdra1B: NovaScreen (NVS) G Protein-Coupled Receptor Assay for rat Adrenergic, Alpha 1B Receptor (Adra1B) (AID 2283297)
# In short: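 Filter-binding radioligand competition on membranes from rat liver, read after 1 h by scintillation counting. Single-concentration duplicate screen at 25 uM, followed by concentration-response on actives, normalised to DMSO.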
# [4] = target: rat Adrenergic Receptor, Alpha 2 (Adra2), Non-selective Binding, Adra2a (gene 25083) (UniProt P22909); assay: NVS_GPCR_rAdra2_NonSelective: NovaScreen (NVS) G Protein-Coupled Receptor Assay for rat Adrenergic Receptor, Alpha 2 (Adra2), Non-selective Binding (AID 2283299)
# Sequence of rat Adrenergic Receptor, Alpha 2 (Adra2), Non-selective Binding, Adra2a (gene 25083) (P22909 whole entry, looked up): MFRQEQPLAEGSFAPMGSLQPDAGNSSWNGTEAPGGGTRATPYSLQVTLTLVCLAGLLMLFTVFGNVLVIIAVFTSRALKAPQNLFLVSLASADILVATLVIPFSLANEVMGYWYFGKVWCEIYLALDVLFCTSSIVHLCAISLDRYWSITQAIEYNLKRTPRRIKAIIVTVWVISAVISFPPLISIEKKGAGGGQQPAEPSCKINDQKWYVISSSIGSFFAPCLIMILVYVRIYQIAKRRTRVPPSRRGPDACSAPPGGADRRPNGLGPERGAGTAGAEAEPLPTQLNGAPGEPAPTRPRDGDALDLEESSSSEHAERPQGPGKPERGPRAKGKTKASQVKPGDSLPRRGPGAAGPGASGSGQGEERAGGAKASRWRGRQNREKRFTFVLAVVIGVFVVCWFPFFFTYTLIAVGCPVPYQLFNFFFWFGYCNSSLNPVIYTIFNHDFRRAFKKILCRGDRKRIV
# In short: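 Filter-based scintillation counting of radioligand binding to rat cortical membrane receptors, measured 1.25 hours post-dosing; loss of signal versus DMSO indicates displacement. Initial single-concentration duplicate at 25 uM, then concentration series.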
# [5] = target: rat Histamine Receptor (H3), Hrh3 (gene 85268) (UniProt Q9QYN8); assay: NVS_GPCR_rH3: NovaScreen (NVS) G Protein-Coupled Receptor Assay for rat Histamine Receptor (H3) (AID 2283303)
# Sequence of rat Histamine Receptor (H3), Hrh3 (gene 85268) (Q9QYN8 whole entry, looked up): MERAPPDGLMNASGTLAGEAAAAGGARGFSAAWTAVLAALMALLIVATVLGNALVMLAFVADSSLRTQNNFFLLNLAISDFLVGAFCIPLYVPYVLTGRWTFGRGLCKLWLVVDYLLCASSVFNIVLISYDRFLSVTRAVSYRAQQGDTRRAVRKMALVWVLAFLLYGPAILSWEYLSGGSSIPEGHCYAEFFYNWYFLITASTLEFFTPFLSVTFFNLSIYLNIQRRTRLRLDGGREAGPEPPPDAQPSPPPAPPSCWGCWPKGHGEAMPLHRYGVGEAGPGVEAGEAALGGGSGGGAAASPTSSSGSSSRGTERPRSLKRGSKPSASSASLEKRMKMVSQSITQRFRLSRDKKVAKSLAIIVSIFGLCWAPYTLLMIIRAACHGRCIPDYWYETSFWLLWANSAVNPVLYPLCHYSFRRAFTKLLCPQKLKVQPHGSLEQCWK
# In short: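 Filter-binding radioligand competition on rat forebrain membranes, 1 h incubation; compounds screened at 25 µM in duplicate and followed in concentration series to 50 µM, loss of bound signal vs DMSO.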
# Adra2b (gene 24174) = Adra2b (gene 24174) (UniProt P19328); assay: NVS_GPCR_rmAdra2B: NovaScreen (NVS) G Protein-Coupled Receptor Assay for hybird cells Adrenergic, Alpha 2B Receptor (Adra2B) (AID 2283306)
# Sequence of Adra2b (gene 24174) (P19328 whole entry, looked up): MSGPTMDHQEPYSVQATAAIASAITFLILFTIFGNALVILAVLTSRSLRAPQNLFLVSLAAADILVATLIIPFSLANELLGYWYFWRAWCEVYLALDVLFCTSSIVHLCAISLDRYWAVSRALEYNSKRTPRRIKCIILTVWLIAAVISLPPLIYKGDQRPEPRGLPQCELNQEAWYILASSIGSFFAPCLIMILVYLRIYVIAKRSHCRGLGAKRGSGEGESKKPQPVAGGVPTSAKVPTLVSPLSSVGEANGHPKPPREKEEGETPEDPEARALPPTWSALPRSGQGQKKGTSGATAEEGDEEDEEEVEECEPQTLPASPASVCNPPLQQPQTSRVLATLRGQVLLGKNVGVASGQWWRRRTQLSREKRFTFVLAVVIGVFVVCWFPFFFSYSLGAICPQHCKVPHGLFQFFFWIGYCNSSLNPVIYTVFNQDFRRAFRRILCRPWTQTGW
# In short: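 Compounds screened first at 25 uM in duplicate, with actives followed up in concentration-response; specific radioligand displacement from hybrid neuroglioma/blastoma cell membrane preparations measured by filter scintillation counting after 1 h, normalized to DMSO.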
# [6] = NVS_IC_rCaDHPRCh_L: NovaScreen (NVS) Ion Channel Assay for rat Calcium Channel, Type L, Dihydropyridine Site (CaDHPRCh_L) (AID 2283320)
# In short: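 Rat cortex membrane preparation; dihydropyridine-site radioligand displacement read 1 h post-dose by filtration and scintillation. Primary single-point screen 25 uM in duplicate, then concentration series to 50 uM maximum; DMSO as negative control.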
# [7] = target: Sodium channel protein type 1 subunit alpha (Rattus norvegicus) (UniProt P04774); assay: NVS_IC_rNaCh_site2: NovaScreen (NVS) Ion Channel Assay for rat Sodium Channel, Site 2 (NaCh) (AID 2283322);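 further: hit means loss of radioligand binding signal relative to DMSO so AC50 marks displacement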
# In short: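 Initial duplicate single-point testing at 25 uM, followed by concentration-response runs for actives. Binding of radioligand to rat forebrain membranes quantified after 1 h via filter-based radiodetection.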
# [8] = target: human Peripheral-type Benzodiazepine Receptor (PBR), TSPO (gene 706) (UniProt P30536); assay: NVS_MP_hPBR: NovaScreen (NVS) Membrane Protein Assay for human Peripheral-type Benzodiazepine Receptor (PBR) (AID 2283331);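 further: hits reduce radioligand binding relative to DMSO baseline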
# Sequence of human Peripheral-type Benzodiazepine Receptor (PBR), TSPO (gene 706) (P30536 whole entry, looked up): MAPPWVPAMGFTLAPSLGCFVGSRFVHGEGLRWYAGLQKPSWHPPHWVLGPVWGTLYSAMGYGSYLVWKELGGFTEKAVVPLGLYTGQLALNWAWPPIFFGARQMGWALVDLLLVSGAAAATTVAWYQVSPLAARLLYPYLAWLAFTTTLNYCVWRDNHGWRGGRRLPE
# In short: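 Cell-free radioligand displacement, human colonic membranes, 1 h exposure. Filter radiodetection read-out. Single-concentration duplicates (25 uM), then concentration-response for actives; DMSO negative control.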
# [9] = target: rat Adrenergic, Alpha 1A Receptor (Adra1A), Adra1a (gene 29412) (UniProt P43140); assay: NVS_GPCR_rAdra1A: NovaScreen (NVS) G Protein-Coupled Receptor Assay for rat Adrenergic, Alpha 1A Receptor (Adra1A) (AID 2283296)
# Sequence of rat Adrenergic, Alpha 1A Receptor (Adra1A), Adra1a (gene 29412) (P43140 whole entry, looked up): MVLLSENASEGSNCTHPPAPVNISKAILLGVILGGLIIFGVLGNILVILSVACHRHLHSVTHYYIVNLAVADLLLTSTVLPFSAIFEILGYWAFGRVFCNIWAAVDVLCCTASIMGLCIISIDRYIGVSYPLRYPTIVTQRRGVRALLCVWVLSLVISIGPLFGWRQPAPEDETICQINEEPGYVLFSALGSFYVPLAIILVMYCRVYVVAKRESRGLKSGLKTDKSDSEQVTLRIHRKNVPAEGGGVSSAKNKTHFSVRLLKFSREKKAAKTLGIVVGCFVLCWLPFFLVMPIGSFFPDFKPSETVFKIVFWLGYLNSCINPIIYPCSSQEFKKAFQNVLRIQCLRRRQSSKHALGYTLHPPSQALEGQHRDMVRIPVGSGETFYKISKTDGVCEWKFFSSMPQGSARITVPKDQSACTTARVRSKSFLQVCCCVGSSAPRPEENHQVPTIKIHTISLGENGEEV
# In short: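 Filter radiodetection after 1 h competitive binding on CEC-pretreated rat cortical membranes. Duplicate single-point screening at 25 uM; active chemicals retested across concentration series.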
# [10] = target: rat Neurokinin-1 Receptor (NK1), Tacr1 (gene 24807) (UniProt P14600); assay: NVS_GPCR_rNK1: NovaScreen (NVS) G Protein-Coupled Receptor Assay for rat Neurokinin-1 Receptor (NK1) (AID 2283309)
# In short: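 Competitive radioligand binding to NK1 in rat submaxillary membranes, 1 h incubation, filtration and scintillation read-out. Compounds first screened at 25 uM in duplicate, then concentration-response for actives; signal loss relative to DMSO.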
# [11] = target: rat Opioid Receptor, Non-selective Sodium (Na+) Binding, Oprm1 (gene 25601) (UniProt P33535); assay: NVS_GPCR_rOpiate_NonSelectiveNa: NovaScreen (NVS) G Protein-Coupled Receptor Assay for rat Opioid Receptor, Non-selective Sodium (Na+) Binding (AID 2283311)
# Sequence of rat Opioid Receptor, Non-selective Sodium (Na+) Binding, Oprm1 (gene 25601) (P33535 whole entry, looked up): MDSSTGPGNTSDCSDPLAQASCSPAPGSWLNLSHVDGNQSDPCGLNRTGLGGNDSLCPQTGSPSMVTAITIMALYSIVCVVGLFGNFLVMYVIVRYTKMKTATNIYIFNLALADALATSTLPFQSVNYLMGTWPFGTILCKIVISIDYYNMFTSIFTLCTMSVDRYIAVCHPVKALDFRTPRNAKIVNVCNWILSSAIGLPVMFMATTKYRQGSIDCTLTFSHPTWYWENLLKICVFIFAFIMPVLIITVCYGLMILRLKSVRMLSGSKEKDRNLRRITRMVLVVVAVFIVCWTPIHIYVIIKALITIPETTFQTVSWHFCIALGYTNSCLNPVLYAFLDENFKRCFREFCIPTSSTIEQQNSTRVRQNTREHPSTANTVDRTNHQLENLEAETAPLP
# In short: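 Filtration radioligand binding on rat forebrain membrane preparations, read 1.5 h after dosing. Single-concentration 25 µM primary screen in duplicate, followed by singleton concentration series to 50 µM max for actives; DMSO baseline.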
# [12] = target: rat Opioid Receptor, Non-selective Binding, Oprm1 (gene 25601) (UniProt P33535); assay: NVS_GPCR_rOpiate_NonSelective: NovaScreen (NVS) G Protein-Coupled Receptor Assay for rat Opioid Receptor, Non-selective Binding (AID 2283318)
# Sequence of rat Opioid Receptor, Non-selective Binding, Oprm1 (gene 25601) (P33535 whole entry, looked up): as above
# In short: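 Filter-based radioligand displacement using rat forebrain membrane preparations, measured 1.5 h post-dosing. Single-concentration duplicate screen at 25 uM, follow-up in concentration series; activity taken as signal loss relative to DMSO.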
# NCBI gene 24521 = assay: NVS_IC_rKATPCh: NovaScreen (NVS) Ion Channel Assay for rat Potassium Channel, ATP-Sensitive (KATPCh) (AID 2283319)
# In short: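 Primary duplicate screen at 25 uM, then singleton concentration series to 50 uM maximum, in a rat cortex membrane radioligand displacement assay. Binding measured by filtration and scintillation 2 h post-dose; DMSO baseline.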
# [13] = target: rat Gamma-Aminobutyric Acid Type A Receptor, Non-Selective (GABAR-NonSelective), Gabra1 (gene 29705) (UniProt P62813); assay: NVS_LGIC_rGABAR_NonSelective: NovaScreen (NVS) Ligand-Gated Ion Channel Assay for rat Gamma-Aminobutyric Acid Type A Receptor, Non-Selective (GABAR-NonSelective) (AID 2283326)
# In short: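 Compounds were first screened in duplicate at 25 uM, with actives run as singleton concentration series (max 50 uM). Binding of a radioligand to rat whole-brain GABA-A preparation was measured by filtration and scintillation counting after 1 h, DMSO baseline.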
# [14] = target: human Serotonin, 5-Hydroxytryptamine Receptor 3 (5HT3), HTR3A (gene 3359) (UniProt P46098); assay: NVS_LGIC_h5HT3: NovaScreen (NVS) Ligand-Gated Ion Channel Assay for human Serotonin, 5-Hydroxytryptamine Receptor 3 (5HT3) (AID 2283325)
# Sequence of human Serotonin, 5-Hydroxytryptamine Receptor 3 (5HT3), HTR3A (gene 3359) (P46098 whole entry, looked up): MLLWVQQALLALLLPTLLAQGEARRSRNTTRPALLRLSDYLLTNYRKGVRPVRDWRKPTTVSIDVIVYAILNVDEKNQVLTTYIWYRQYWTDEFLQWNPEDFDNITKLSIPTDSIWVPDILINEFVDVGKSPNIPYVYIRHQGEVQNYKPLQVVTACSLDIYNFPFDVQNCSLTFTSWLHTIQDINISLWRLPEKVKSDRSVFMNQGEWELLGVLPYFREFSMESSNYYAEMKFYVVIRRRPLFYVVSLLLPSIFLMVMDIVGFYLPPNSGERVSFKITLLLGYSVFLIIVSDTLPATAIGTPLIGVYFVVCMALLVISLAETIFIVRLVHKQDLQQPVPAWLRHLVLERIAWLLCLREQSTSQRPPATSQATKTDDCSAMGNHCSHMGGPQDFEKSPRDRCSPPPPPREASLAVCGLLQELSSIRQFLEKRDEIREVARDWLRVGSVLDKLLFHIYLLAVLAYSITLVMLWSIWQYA
# In short: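 Initially tested at 25 uM in duplicate, then up to 50 uM in concentration-response for actives, compounds competed with a radioligand for HEK293-derived human 5-HT3 receptor. Bound counts were measured by filtration and scintillation at 1 h; loss of signal versus DMSO.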
smiles,measurement,setting,value
CCCCCCC(C)(C)C(=O)O,outcome,[1],inactive
CC(C)[C@@H]1CC[C@@H](C)C[C@H]1O,AC50,[2],13.1 µM (active)
CCCCc1oc2ccccc2c1C(=O)c1cc(I)c(OCCN(CC)CC)c(I)c1,AC50,[3],9.13 µM (active)
same,AC50,[4],10.8 µM (active)
same,AC50,[5],6.48 µM (active)
same,AC50,Adra2b (gene 24174),11.4 µM (active)
same,AC50,[6],0.772 µM (active)
same,AC50,[7],1.67 µM (active)
same,AC50,[8],5.22 µM (active)
O=C(NCc1ncc(C(F)(F)F)cc1Cl)c1c(Cl)cccc1Cl,AC50,[8],0.00396 µM (active)
Cc1ccc(S(=O)(=O)O)cc1,AC50,[1],0.167 µM (active)
CCCCCc1ccc(O)cc1,AC50,[7],1.07 µM (active)
same,AC50,[8],25 µM (active)
N=C(N)c1ccc(OCCCCCOc2ccc(C(=N)N)cc2)cc1,AC50,[9],1.32 µM (active)
same,AC50,[3],1.06 µM (active)
same,AC50,[4],3.49 µM (active)
same,AC50,[5],0.362 µM (active)
same,AC50,Adra2b (gene 24174),9.06 µM (active)
same,outcome,[10],inactive
same,AC50,[11],18.4 µM (active)
same,AC50,[12],5.6 µM (active)
same,outcome,NCBI gene 24521,inactive
same,AC50,[7],16.1 µM (active)
same,outcome,[13],inactive
CN(C)CCOC(c1ccccc1)c1ccccc1,AC50,[3],9.65 µM (active)
same,AC50,[4],8.43 µM (active)
same,outcome,[5],inactive
same,AC50,Adra2b (gene 24174),3.12 µM (active)
same,outcome,[11],inactive
same,AC50,[12],7 µM (active)
same,AC50,[7],3.25 µM (active)
O=C(O)c1cccc(C(=O)O)n1,outcome,[1],inactive
CCc1cccc(CC)c1N(COC)C(=O)CS(=O)(=O)O,outcome,[7],inactive
CCCCC(CC)C(=O)O (centres undefined),outcome,[14],inactive
